The text below walks through data of PubChem BioAssay (NCI).

About 83,000 compounds went through this panel and 20% of them were active in at least one assay; those are over-represented in the sample as a whole.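 Results are percent growth after 48 hours of single-concentration exposure. 100 means growth as in untreated cells, lower positive values show inhibition; negative values down to -100 show cell death.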 Unmarked numbers belong to inactive results. Active and inactive are the calls of the source. Rule for the calls: active = growth percent below 10; inactive = the rest.

Test in all cases: NCI-60 one-dose screen, 48 h (100 = growth as untreated, 0 = no growth, -100 = all killed)
What all share (settings): 10 µM unless noted

Experiment [1] relates to NCI-H23 lung.
The test system of experiment [2] is NCI-H226 lung.
The subject of experiment [3] is NCI-H322M lung.
In experiment [4] the test system is HOP-62 NSCLC.
For experiment [5], the system named is NCI-H460 lung.
In experiment [6] the test system is NCI-H522 lung.
Experiment [7] relates to A549/ATCC NSCLC.
Experiment [8] concerns 786-0 renal.
The test system of experiment [9] is COLO 205 colon.
Experiment [10] has as its system DU-145 prostate.
Experiment [11] deals with K-562 leukemia.
Experiment [12] concerns MALME-3M melanoma.
Experiment [13] concerns MDA-MB-231 breast.
Experiment [14] has as its system RXF 393 renal.
For experiment [15], the system named is SF-268 CNS.
Experiment [16] concerns SF-295 CNS.
For experiment [17], the system named is SF-539 CNS.
In experiment [18] the test system is UACC-257 melanoma.
For experiment [19], the system named is M14 melanoma.

Regarding `CNCCCn1c2c(c3ccc(Cl)cc3c1=O)C(=O)c1cc(OC)cnc1-2`, the growth in experiment [1] is 34%; in experiment [2], 43%; in experiment [3] it was 61.8%; in experiment [4], 17.6%; in [5] it was -77.3% (active); in experiment [6], 10.1%. Also, the growth in [7] is -88.5% (active); in [8], -85.1% (active); in [9] it was 51.9%; in [10], -85.2% (active); in experiment [11] it was -66% (active); in experiment [12], 72.8%. Besides, the growth was 77.3% in experiment [13]; 61.2% in experiment [14]; 34.7% in [15]; 14.6% in experiment [16]; 29.1% in experiment [17]; 56.9% in experiment [18]. The growth in experiment [19] was 36%.
Consider `C=C1C(=O)O[C@H]2[C@H]1CC/C(COC(=O)N[C@@H](Cc1c[nH]c3ccccc13)C(=O)OC)=C\CC[C@@]1(C)O[C@@H]21`, for which the growth in experiment [1] was 68.5%; in [2] it was 58.4%; in experiment [3] it was 80.5%; in experiment [4] it was 68.8%; in experiment [5], 40.5%; in experiment [6], -71.1% (active). In addition, the growth in [7] was 47.2%; in [8], -48.6% (active); in experiment [9] it was -69.2% (active); in experiment [10], 20.5%; in [11], -1.67% (active); in experiment [12], -38.4% (active). For the same molecule, the growth was 25.2% in experiment [13]; -55.4% (active) in experiment [14]; 46.7% in experiment [15]; 72.3% in [16]; 25.3% in experiment [17]; 11.5% in experiment [18]. Moreover, the growth in experiment [19] is -45.3% (active).
Consider `O=c1c2cc(Br)cc(Br)c2nc(-c2ccc(Cl)cc2)n1/N=C/c1cccc(F)c1`, for which the growth is 53.6% in [1]; 40.9% in experiment [2]; 49.3% in experiment [3]; 10.8% in experiment [4]; 40.1% in experiment [5]; 38.9% in [6]. Moreover, the growth was 48.6% in experiment [7]; 9.97% (active) in [8]; 54.3% in [9]; 91.4% in [10]; 63.2% in [11]; 63.3% in experiment [12]. The growth was 46.1% in [13]; 47.2% in [14]; 70.4% in [15]; 41% in experiment [16]; 64.4% in experiment [17]; 93% in [18]. Also, the growth in [19] was 67.5%.
`CC(C)CCC(=O)[C@@H](C)[C@H]1[C@@H](OC2OCC(O)C(O)C2NS(C)(=O)=O)C[C@H]2[C@@H]3CC=C4C[C@@H](O)CC[C@]4(C)[C@H]3CC[C@]12C` (some centres not stated): the growth is 56.8% in experiment [1]; 52.4% in [2]; 68.5% in [3]; 8.62% (active) in [4]; 12.1% in experiment [5]; 20.7% in experiment [6]. The growth in [7] is 33.4%; in experiment [8] it was -32% (active); in experiment [9], -0.62% (active); in experiment [10], 49%; in [11], 2.65% (active); in [12], 8.83% (active). For the same molecule, the growth in [13] was 43.8%; in experiment [14], -65.1% (active); in experiment [15] it was 9.17% (active); in experiment [16] it was -60.9% (active); in experiment [17] it was -41.2% (active); in [18] it was -42.8% (active). The growth in [19] was -53.1% (active).
Turning to `C=C1C(=O)O[C@H]2[C@H]1CC/C(COC(=O)NCc1c[nH]c3ccc(OC)cc13)=C\CC[C@@]1(C)O[C@@H]21`, the growth in experiment [1] is 51.6%; in experiment [2], 27.9%; in [3], 84.9%; in [4], 49.2%; in experiment [5] it was 33.7%; in experiment [6], -72.8% (active). For the same molecule, the growth in experiment [7] was 29.6%; in experiment [8], -59.2% (active); in experiment [9], -69.2% (active); in [10], -10.4% (active); in experiment [11], 3.23% (active); in [12], -31% (active). The growth in experiment [13] is -6.78% (active); in [14], -93.3% (active); in experiment [15], 45.2%; in [16], 63.5%; in experiment [17], -23.3% (active); in [18], -16.3% (active). Besides, the growth in experiment [19] is -48% (active).
As for `c1ccc(CCn2cccc2)nc1`, the growth is 106% in experiment [1]; 107% in experiment [2]; 122% in [3]; 98% in [4]; 123% in [5]; 106% in experiment [6]. Moreover, the growth in experiment [7] is 109%; in experiment [8], 103%; in experiment [9] it was 94.8%; in [10], 104%; in [11] it was 98.6%; in experiment [12], 114%. Also, the growth in experiment [13] was 94.9%; in experiment [14] it was 116%; in experiment [15], 96.5%; in experiment [16], 114%; in experiment [17], 106%; in experiment [18], 108%. The growth in experiment [19] was 106%.
Consider `CCCCCN(CCCCC)C(=O)C(CCC(=O)O)NC(=O)c1ccc(Cl)c(Cl)c1` (configuration not stated), for which the growth in [1] is 105%; in experiment [2], 92.6%; in experiment [3], 102%; in experiment [4] it was 102%; in experiment [5], 106%; in [6], 110%. Further, the growth in [7] was 85%; in experiment [8] it was 106%; in experiment [9], 120%; in [10] it was 113%; in [11], 115%; in experiment [12] it was 104%. The growth in experiment [13] is 88.1%; in experiment [14] it was 106%; in [15], 110%; in experiment [16], 110%; in [17], 113%; in experiment [18] it was 111%. Besides, the growth in [19] is 109%.
Turning to `CCCCn1cnc2c(SCc3ccc([N+](=O)[O-])cc3)nc(N)nc21`, the growth is 96.5% in experiment [1]; 85.6% in experiment [2]; 112% in experiment [3]; 95.2% in experiment [4]; 108% in experiment [5]; 73.9% in [6]. Besides, the growth was 90.6% in [7]; 79.5% in experiment [8]; 105% in experiment [9]; 123% in experiment [10]; 59.8% in [11]; 130% in experiment [12]. The growth in experiment [13] was 82.3%; in experiment [14], 106%; in experiment [15], 84.4%; in [16] it was 122%; in experiment [17], 94.7%; in experiment [18] it was 97.5%. For the same molecule, the growth in experiment [19] was 106%.
